The results in this text go back to ChEMBL document CHEMBL3433997, “St. Jude Leishmania screening dataset” (2016).

In one experiment the target is Hexose transporter 1 (Plasmodium falciparum) (UniProt O97467). In words: ST_JUDE_LEISH: Cytotoxicity at 2uM final concentration against transgenic Leishmania Mexicana promastigotes LmPfHT that are glucose transport deficient and complemented with the Plasmodium falciparum hexose transporter. Activity is measured by DNA content using SYBR green in vitro. It counts as functional.
Consider `CC(C)CNCc1cccc(-c2cccc(CNc3ccc4ncccc4c3)c2)c1`, for which the inhibition came to 1.32%.
On to `COc1ccc2[nH]c(C)cc(=NN=Cc3ccccc3F)c2c1`, for which the inhibition came out at 2.87%.
Take `CC1(C)NC(N)=NC(=N)N1OCCCCOc1ccccc1`: the inhibition was 0.84%.
The same measure, in the same setting: next, `COc1ccc(C(=O)CCc2ccc(O)cc2)cc1`: 1.48%; `CN(CCc1ccccc1)c1ncc(-c2ccccc2CNCc2ccccc2O)cn1`: -1.17%; `Cc1ccc(O)cc1C[C@@H]1C(=O)CC[C@@]2(C)[C@H]1CC[C@]2(C)O`: 1%.
In the case of `O=C(Nc1cccc(OC2CCN(Cc3ccccc3)CC2)c1)c1ccc(Cl)c(Cl)c1`, the inhibition is 1.85%.
`Cc1ccc2nc(-c3ccc(C(=O)NCc4ccc(Cl)c(Cl)c4)cc3)[nH]c2c1C`: the inhibition turned out to be 0.03%.
As to `Cn1cnc2nc(NCCc3ccccc3)nc(NCc3cccc4ccccc34)c21`, the inhibition was found to be 1.38%.
Take `CCn1ncc2c(NC3CCOCC3)c(CNC(=O)c3ccnn3C)c(C)nc21`: the inhibition was determined as 2.89%.
Same read-out and setting: the same measure for `CN1CCN(CCCN(Cc2csc(-c3ccc(CNCc4ccccc4)cc3)n2)S(=O)(=O)c2ccccc2Cl)CC1`: 0.37%.
As for `CCN(CC)C(=O)c1cccc(C=Cc2ccc(-c3c(C)[nH]c(C)c(Cl)c3=O)cc2)c1`, the inhibition turned out to be 2.83%.
`CC(=O)Nc1[nH]c(-c2ccccc2)nc1C(N)=O`: the inhibition is -0.89%.
For `O=C(Nc1cccc(-c2ccc(-c3nc4cc(F)ccc4[nH]3)cc2)c1)c1ccoc1`, the inhibition is 1.14%.
On the same count and under the same terms, the same measure for `CCn1c(-c2nonc2N)nc2c(-c3cccc(NC(=O)Nc4ccccc4OC)c3)ncc(OCCCN)c21`: 3.41%.
With `CCNc1cc(C(=O)N[C@@H](Cc2ccccc2)[C@H](O)CNC(CC)c2cccc(Cl)c2)cc(N2CCCCS2(=O)=O)c1` (stereo not given in full), the inhibition stood at 1.05%.
Turning to `CC(C)(C)OC(=O)NCc1ccc(Nc2nnc(-c3cccc(C(=O)NCc4cc(C(F)(F)F)cc(C(F)(F)F)c4)c3)o2)cc1`, the inhibition was found to be 7.58%.
For `N=C(N)NCC=C(c1ccccc1)c1ccccc1`, the inhibition is 5.26%.
In the case of `CC(CN1CCN(C)CC1)C(=O)Nc1ccc(-c2cccc(-c3nc4ccccc4[nH]3)c2)cc1` (stereo not given), the inhibition amounted to 1.7%.
For the molecule `Cc1ccc(NC(=O)NC2CCN(CCCCCNC(=O)/C=C/c3ccc(Cl)c(Cl)c3)CC2)cc1`, the inhibition was 1.16%.
As to `CC(C)C[C@H](NC(=O)c1ccc(OCCN2CCOCC2)cc1)C(=O)N[C@H](/C=N/NC(=O)c1ccccc1)CCc1ccccc1`, the inhibition worked out at 5.83%.
As for `O=[N+]([O-])c1cccc(CNC2CCN(Cc3ccc(-c4ccccc4)cc3)CC2)c1`, the inhibition was 8.06%.
On to `Cc1cccc2nc(-c3cccc(-c4ccc(NC(=O)NCc5ccccc5)cc4)c3)[nH]c12`, for which the inhibition came to 2.74%.
Take `O=C(Cn1c(SCc2cccc(F)c2F)cc(=O)c2ccccc21)N(CCN1CCCCC1)Cc1ccc(-c2ccc(C(F)(F)F)cc2)cc1`: the inhibition is -1.37%.
As for `O=C(c1cccs1)N1N=C(c2cccs2)CC1c1cccc([N+](=O)[O-])c1` (stereo not given), the inhibition turned out to be 5.4%.
`COc1cc(N)c(Cl)cc1C(=O)NC1CCC(NCC2CCCCC2)CC1` (stereo not given): the inhibition was determined as 1.99%.
As to `N#CN1CC[C@@H](NS(=O)(=O)Cc2ccc(Cl)c(Cl)c2)C1`, the inhibition was 4.08%.
As for `O=C(NC1CCCC1)c1cc2c(=O)n3ccccc3nc2[nH]/c1=N/CCc1ccccc1`, the inhibition is 8.49%.
On to `Clc1cccc(C=NN=c2cc[nH]c3ccccc23)c1`, for which the inhibition stood at 2.56%.
In the case of `Cc1cccc(Oc2cccc3[nH]nc(N)c23)c1`, the inhibition was 3.96%.
On to `CC(C)(C)c1ccc(CN2CCC(CNC(=O)c3cc(-c4cccc(Cl)c4)cs3)C2)cc1` (stereo not given), for which the inhibition worked out at 3.66%.
On the same count and under the same terms, the same measure for `NCC1CCCN1Cc1cccc(-c2ccc(-c3nc4cc(C(F)(F)F)ccc4[nH]3)s2)c1` (stereo not given): 0.87%.
With `Cc1cc(OCCCn2ccnc2)ccc1-c1csc(/N=C(\N)NCc2ccccc2)n1`, the inhibition was 5.79%.
Same read-out and setting: next, `Oc1ccc2[nH]c(-c3cccc(F)c3)nc2c1CN1CCC(N2CCCC2)CC1`: 3.65%; `N=C(N)NN=Cc1c2ccccc2c(Cl)c2c(Cl)cccc12`: 26.2%; `COc1ccc(Cl)cc1N1CCN(CCCNC(=O)c2ccc(-c3nc4cc(Cl)c(C)cc4[nH]3)c(F)c2)CC1`: 0.19%.
Regarding `CCNCCCC(C)Nc1ccnc2cc(Cl)ccc12` (stereo not given), the inhibition was -2.68%.
Same read-out and setting: the same measure for `O=C(NCCCCN1CCC(O)(c2ccc(Cl)cc2)CC1)c1ccc(Br)cc1`: 2.65%; for `CCNC(=O)Nc1ccc(-c2ccc(-c3nc4cccc(C)c4[nH]3)s2)cc1`: 8.87%; for `CCN1CCC(N(Cc2ccc(-c3ccc(C(F)(F)F)cc3)cc2)C(=O)CCCCn2c(CCc3cccc(F)c3F)nc(=O)c3ccccc32)CC1`: -1.15%.

The target of another experiment is Glucose transporter (Leishmania mexicana) (UniProt O61059). In words: ST_JUDE_LEISH: Cytotoxicity at 2uM final concentration against transgenic Leishmania Mexicana promastigotes LmGT2 that are glucose transport deficient and complemented with the L. Mexicana glucose transporter 2. Activity is measured by DNA content using SYBR green in vitro. It counts as functional.
On to `CC(C)CNCc1cccc(-c2cccc(CNc3ccc4ncccc4c3)c2)c1`, for which the inhibition was determined as 2.08%.
In the case of `COc1ccc2[nH]c(C)cc(=NN=Cc3ccccc3F)c2c1`, the inhibition was -2.38%.
Same read-out and setting: the same measure for `CC1(C)NC(N)=NC(=N)N1OCCCCOc1ccccc1`: -0.45%; for `COc1ccc(C(=O)CCc2ccc(O)cc2)cc1`: 2.43%.
Still for that read-out and setting: the same measure for `CN(CCc1ccccc1)c1ncc(-c2ccccc2CNCc2ccccc2O)cn1`: 2.23%; for `Cc1ccc(O)cc1C[C@@H]1C(=O)CC[C@@]2(C)[C@H]1CC[C@]2(C)O`: 2.57%.
Take `O=C(Nc1cccc(OC2CCN(Cc3ccccc3)CC2)c1)c1ccc(Cl)c(Cl)c1`: the inhibition amounted to 3.44%.
On to `Cc1ccc2nc(-c3ccc(C(=O)NCc4ccc(Cl)c(Cl)c4)cc3)[nH]c2c1C`, for which the inhibition was 0.59%.
Still for that read-out and setting: next, `Cn1cnc2nc(NCCc3ccccc3)nc(NCc3cccc4ccccc34)c21`: -1.12%.
For the molecule `CCn1ncc2c(NC3CCOCC3)c(CNC(=O)c3ccnn3C)c(C)nc21`, the inhibition amounted to 0.31%.
Take `CN1CCN(CCCN(Cc2csc(-c3ccc(CNCc4ccccc4)cc3)n2)S(=O)(=O)c2ccccc2Cl)CC1`: the inhibition amounted to 2.9%.
As for `CCN(CC)C(=O)c1cccc(C=Cc2ccc(-c3c(C)[nH]c(C)c(Cl)c3=O)cc2)c1`, the inhibition stood at 1.56%.
As for `CC(=O)Nc1[nH]c(-c2ccccc2)nc1C(N)=O`, the inhibition was -1.65%.
With `O=C(Nc1cccc(-c2ccc(-c3nc4cc(F)ccc4[nH]3)cc2)c1)c1ccoc1`, the inhibition was -0.42%.
As to `CCn1c(-c2nonc2N)nc2c(-c3cccc(NC(=O)Nc4ccccc4OC)c3)ncc(OCCCN)c21`, the inhibition was determined as 3.42%.
In the case of `CCNc1cc(C(=O)N[C@@H](Cc2ccccc2)[C@H](O)CNC(CC)c2cccc(Cl)c2)cc(N2CCCCS2(=O)=O)c1` (stereo not given in full), the inhibition is -0.27%.
Take `CC(C)(C)OC(=O)NCc1ccc(Nc2nnc(-c3cccc(C(=O)NCc4cc(C(F)(F)F)cc(C(F)(F)F)c4)c3)o2)cc1`: the inhibition turned out to be 5.41%.
`N=C(N)NCC=C(c1ccccc1)c1ccccc1`: the inhibition was found to be 6.35%.
On to `CC(CN1CCN(C)CC1)C(=O)Nc1ccc(-c2cccc(-c3nc4ccccc4[nH]3)c2)cc1` (stereo not given), for which the inhibition was -0.2%.
Still for that read-out and setting: the same measure for `Cc1ccc(NC(=O)NC2CCN(CCCCCNC(=O)/C=C/c3ccc(Cl)c(Cl)c3)CC2)cc1`: -5.98%; for `CC(C)C[C@H](NC(=O)c1ccc(OCCN2CCOCC2)cc1)C(=O)N[C@H](/C=N/NC(=O)c1ccccc1)CCc1ccccc1`: 2.03%; for `O=[N+]([O-])c1cccc(CNC2CCN(Cc3ccc(-c4ccccc4)cc3)CC2)c1`: 2.9%.
Regarding `Cc1cccc2nc(-c3cccc(-c4ccc(NC(=O)NCc5ccccc5)cc4)c3)[nH]c12`, the inhibition amounted to 1.31%.
For `O=C(Cn1c(SCc2cccc(F)c2F)cc(=O)c2ccccc21)N(CCN1CCCCC1)Cc1ccc(-c2ccc(C(F)(F)F)cc2)cc1`, the inhibition is -1.85%.
Take `O=C(c1cccs1)N1N=C(c2cccs2)CC1c1cccc([N+](=O)[O-])c1` (stereo not given): the inhibition is 7.21%.
As to `COc1cc(N)c(Cl)cc1C(=O)NC1CCC(NCC2CCCCC2)CC1` (stereo not given), the inhibition came to 1.15%.
Turning to `N#CN1CC[C@@H](NS(=O)(=O)Cc2ccc(Cl)c(Cl)c2)C1`, the inhibition is 4.15%.
`O=C(NC1CCCC1)c1cc2c(=O)n3ccccc3nc2[nH]/c1=N/CCc1ccccc1`: the inhibition was 5.94%.
Turning to `Clc1cccc(C=NN=c2cc[nH]c3ccccc23)c1`, the inhibition worked out at 2.9%.
For the molecule `Cc1cccc(Oc2cccc3[nH]nc(N)c23)c1`, the inhibition stood at 3.98%.
Take `CC(C)(C)c1ccc(CN2CCC(CNC(=O)c3cc(-c4cccc(Cl)c4)cs3)C2)cc1` (stereo not given): the inhibition worked out at 1.5%.
As to `NCC1CCCN1Cc1cccc(-c2ccc(-c3nc4cc(C(F)(F)F)ccc4[nH]3)s2)c1` (stereo not given), the inhibition was determined as 0.38%.
On the same count and under the same terms, the same measure for `Cc1cc(OCCCn2ccnc2)ccc1-c1csc(/N=C(\N)NCc2ccccc2)n1`: 6.56%; for `Oc1ccc2[nH]c(-c3cccc(F)c3)nc2c1CN1CCC(N2CCCC2)CC1`: 4.9%.
As for `N=C(N)NN=Cc1c2ccccc2c(Cl)c2c(Cl)cccc12`, the inhibition is 10.2%.
The same measure, in the same setting: next, `COc1ccc(Cl)cc1N1CCN(CCCNC(=O)c2ccc(-c3nc4cc(Cl)c(C)cc4[nH]3)c(F)c2)CC1`: 0.07%.
On the same count and under the same terms, the same measure for `CCNCCCC(C)Nc1ccnc2cc(Cl)ccc12` (stereo not given): -2.34%; for `O=C(NCCCCN1CCC(O)(c2ccc(Cl)cc2)CC1)c1ccc(Br)cc1`: 4.04%; for `CCNC(=O)Nc1ccc(-c2ccc(-c3nc4cccc(C)c4[nH]3)s2)cc1`: 7.95%.
As to `CCN1CCC(N(Cc2ccc(-c3ccc(C(F)(F)F)cc3)cc2)C(=O)CCCCn2c(CCc3cccc(F)c3F)nc(=O)c3ccccc32)CC1`, the inhibition was -0.6%.

By inhibition is commonly meant the change of the read-out against control, counted positive when it falls.
